Compounds with a hit are over-represented: about 1.7% of the library has one in this group of screens.
eIF4E 4G PPI = inhibitors of eIF4E and eIF4G interaction in translation initiation; AID 782; P63073+Q04637; actives 0.37% (n = 220,000); inhibition, % at 21.7 µM; TR-FRET eIF4E-eIF4GI(517-606) binding, 2 h;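 active = inhibition above about 30%, limit read from the data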;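 note: 0% = full FRET control wells and 100% = background wells lacking eIF4GI fragment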
eIF4H inh = inhibitors of RNA binding by human eIF4H; eIF4H fluorescence polarization binding assay; Q15056; AID 2012; inhibition, % at 35 µM; actives 0.94% (n = 290,000);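 note: calls also rest on retests at 20 µM and on dose response follow-up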
PABP polyA inh = PABP-poly(A) binding inhibition; P11940; PABP-poly(A) RNA binding, fluorescence polarization; calls only at 35 µM; actives 1% (n = 290,000); AID 2014;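 note: calls also rest on retests at 20 µM and on dose response follow-up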
EBV gp42 block = EBV gp42 inhibition. Q1HVG2. Fluorescence polarization binding assay, mP read-out. inhibition, % (tested at 21.74 µM). actives 0.42% (n = 220,000). AID 1085; in the data active = inhibition above about 50%
Target sequence (Q1HVG2 whole entry, looked up): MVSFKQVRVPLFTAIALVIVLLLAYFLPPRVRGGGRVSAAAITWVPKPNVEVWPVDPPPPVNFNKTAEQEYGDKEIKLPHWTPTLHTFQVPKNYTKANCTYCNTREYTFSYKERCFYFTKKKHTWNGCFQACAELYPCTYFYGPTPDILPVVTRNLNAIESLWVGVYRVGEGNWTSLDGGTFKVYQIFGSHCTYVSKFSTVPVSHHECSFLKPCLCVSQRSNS
MLLE-PAM2 inh = blocks PAM2 peptide binding to the PABP1 MLLE domain | P11940 | inhibition, % at 20 µM | GST-MLLE / FITC-PAM2 fluorescence polarization | actives 0.36% (n = 360,000); in the data active = inhibition above about 35%, passing the limit was not always enough;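 note: plate controls were DMSO wells with GST-MLLE for no effect and wells lacking GST-MLLE protein for full effect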
* marks the source's active call; other numbers are inactive results; i = inactive; ? = inconclusive; . = no result given; + = active, no number; [ ] = dose if it differs, or a comment. Unless noted, the rule behind the calls is not given here.

SMILES	eIF4E 4G PPI	eIF4H inh	PABP polyA inh	EBV gp42 block	MLLE-PAM2 inh
Cc1ccc(CN2C(=O)N/C(=C/c3ccc(-c4ccc(C(=O)O)cc4)o3)C2=O)cc1	10	69*	+	19	-15
Cn1c(=O)c2c(-c3ccccc3)n(-c3cccc(O)c3)cc2n(C)c1=O	.	.	.	.	19
O=C(O)c1ccc(Cn2cnc3scc(-c4ccccc4)c3c2=O)cc1	-1	-5	i	6	-10
CCOc1ccc(-c2c(=O)n(O)c3ccccc3[n+]2[O-])cc1	.	-2	i	.	5
c1ccc(CCc2cc3ccccc3[nH]2)cc1	.	.	.	.	10
Cc1ccc(C(=O)NN2C(=O)/C(=C/c3cn(C)c4ccccc34)SC2=S)cc1	-5	?	i	130*	-106
O=C(N/N=C/c1ccc2c(c1)OCO2)c1sc2cc(Cl)ccc2c1Cl	30*	5	i	-14	10
O=C(Nc1ccc(F)cc1)c1nc[nH]c1C(=O)Nc1ccccc1[N+](=O)[O-]	-2	-4	i	-1	8
CSc1nc(-c2ccc(Cl)cc2)nn1S(=O)(=O)c1ccccc1	2	-9	i	-2	-4
Nc1nc(-c2ccc3c(c2)CCO3)cs1	0	0	+	-23	13
COc1ccc2c(c1)C1C=CCC1C(c1cc3c(cc1Br)OCO3)N2 (configuration not stated)	1	70*	i	7	-23
Cc1ccc(S(=O)(=O)NCCC(=O)NCC(=O)Nc2c(C)cccc2C)cc1C	.	.	.	.	-1
COc1cccc(CNC(=S)NC2CC2)c1	6	-9	i	-7	-34
Cc1cc(SCC(=O)NC(=O)NCc2ccco2)nc2c(C)cccc12	4	51*	+	-9	14
CC1CCCCN1c1nnc(NC(=O)c2cc(-c3ccc(Br)cc3)on2)s1 (configuration not stated)	1	87*	+	-5	-7
O=c1[nH]c2cc3c(cc2cc1C(c1nnnn1Cc1ccccc1)N1CCCCCC1)OCCO3 (configuration not stated)	-100	130	+	-36	-14
O=C(Nc1cccc(S(=O)(=O)N2CCCCC2)c1)c1ccc(N2CCCC2=O)cc1	.	.	.	.	7
CCN(CC)c1ccc(-c2n[nH]c(=S)n2-c2ccccc2)cc1	-3	3.4*	i	-4	5
Cc1ccc(S(=O)(=O)Cc2ccc(C(=O)N3CCc4ccccc4C3)o2)cc1	12	90*	+	38	7
COc1ccc(NC(=S)NC(NC(=O)c2ccc(Cl)cc2Cl)C(Cl)(Cl)Cl)c([N+](=O)[O-])c1 (configuration not stated)	-15	-11	i	-3	36*
COc1cccc(CC2(CO)CCCN(Cc3ccc(C)s3)C2)c1 (configuration not stated)	3	-6	i	-18	5
COc1ccc(CNCc2c(F)cccc2F)cc1OC	.	2	i	.	6
Cc1ccc(CN2CCN(Cc3c[nH]c4ccccc34)CC2CCO)o1 (configuration not stated)	-2	-12	i	6	-5
CC(=O)Nc1cccc(NC(=O)c2cc(-c3ccccn3)nc3ccc(Cl)cc23)c1	.	52	+	.	-3
N=C1/C(=C\c2ccc(-c3cc(Cl)cc(Cl)c3)o2)C(=O)N=C2SC=C(c3ccccc3)N12	-6	35	i	-55	-6
SMILES	eIF4E 4G PPI	eIF4H inh	PABP polyA inh	EBV gp42 block	MLLE-PAM2 inh
COc1cc(/C=C2/C(=O)c3cccc([N+](=O)[O-])c3C2=O)c(Br)cc1O	12	41	i	54*	7
COc1cc(CNS(=O)(=O)c2ccc3c(c2)CC(C)N3C(C)=O)cc(OC)c1OC (configuration not stated)	.	-12	i	.	-5
CCOC(=O)CC(=O)CSc1nc(N)c(C#N)c(-c2ccc(F)cc2)c1C#N	-3	62*	+	-1	-3
CC(C)CC(N)c1csc(NC(=O)Nc2ccccc2C(C)(C)C)n1 (configuration not stated)	.	.	.	.	6
CCN1CCc2[nH]c3ccccc3c2C1	.	5	i	.	13
CN(Cc1ccc(Cl)cc1)C(=O)COC(=O)CSc1ccc([N+](=O)[O-])cc1	.	.	.	.	40*
O=C1S/C(=C/c2ccccc2)C(=O)N1CC(O)Cn1c2ccccc2c2ccccc21 (configuration not stated)	1	6	i	8	1
